The structures appear in SMILES notation. In all, about 200,000 compounds went through this assay and about 110 (0.055%) were called active. Cut-off read from the data, not from the text of the source: active = inhibition above about 50%; inactive = the rest. The full list was thinned out, with actives kept by preference. Where a SMILES comes first, the peptide text is derived from it. [ ]: non-standard residue; d: D form. ξ: configuration not given here. ξM = CSCCC(N)C(=O)O

For the experiment, the target named is Serine/threonine-protein kinase D1 (Homo sapiens) (UniProt Q15139). Kind of experiment: protein kinase D1 activity blockers – biochemical, fluorescence polarization (AID 797). To be noted: PKD1 kinase fluorescence polarization assay; active compounds read high; concentration not given here.
Chain of Serine/threonine-protein kinase D1 (Homo sapiens) (Q15139 whole entry, looked up): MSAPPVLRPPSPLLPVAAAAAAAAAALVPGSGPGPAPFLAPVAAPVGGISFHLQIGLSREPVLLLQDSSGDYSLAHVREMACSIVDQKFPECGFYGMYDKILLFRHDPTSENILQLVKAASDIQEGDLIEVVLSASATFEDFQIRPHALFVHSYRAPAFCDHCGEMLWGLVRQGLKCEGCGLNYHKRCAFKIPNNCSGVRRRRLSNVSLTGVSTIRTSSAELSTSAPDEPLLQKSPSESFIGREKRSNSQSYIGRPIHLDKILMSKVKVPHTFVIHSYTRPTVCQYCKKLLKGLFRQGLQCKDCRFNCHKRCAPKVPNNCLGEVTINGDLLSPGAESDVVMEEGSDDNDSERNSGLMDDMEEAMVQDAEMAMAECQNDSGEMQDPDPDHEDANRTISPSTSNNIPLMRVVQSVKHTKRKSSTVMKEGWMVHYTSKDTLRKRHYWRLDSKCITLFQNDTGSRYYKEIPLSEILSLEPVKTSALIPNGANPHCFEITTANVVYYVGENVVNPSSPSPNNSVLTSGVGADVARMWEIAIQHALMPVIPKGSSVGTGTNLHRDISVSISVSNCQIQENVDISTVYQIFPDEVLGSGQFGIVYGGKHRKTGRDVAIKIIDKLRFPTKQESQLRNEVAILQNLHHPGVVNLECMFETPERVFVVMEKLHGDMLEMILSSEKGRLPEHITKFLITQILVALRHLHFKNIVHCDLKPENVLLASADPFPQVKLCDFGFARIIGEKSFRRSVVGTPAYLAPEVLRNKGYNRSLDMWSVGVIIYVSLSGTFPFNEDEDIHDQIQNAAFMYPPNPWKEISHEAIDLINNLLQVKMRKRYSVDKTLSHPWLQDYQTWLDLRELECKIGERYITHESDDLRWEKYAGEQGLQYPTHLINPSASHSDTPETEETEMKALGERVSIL
On to `COc1ccc(NC(=O)c2sc(N3CCOCC3)nc2-c2ccccc2)c(OC)c1`, for which the inhibition is -1.24% (inactive).

`O=C(NN1C(=O)C2C3C=CC(O3)C2C1=O)c1ccncc1` (centres undefined): the inhibition was -9.52% (inactive). On to `CC(C)NC(=S)Nc1cccc2cnccc12`, for which the inhibition is -7.44% (inactive). Then `Cc1ccc(S(=O)(=O)Cc2cc(-c3ccc(Cl)cc3)no2)cc1`, with -1.03% (inactive). Regarding `COc1cccc(NC(=O)C(Sc2nnnn2C)c2ccccc2)c1` (centres undefined), the inhibition was 9.09% (inactive).

For the compound `CN(CCc1cnn(C)c1)Cc1cn(C)nc1-c1ccccc1F`, the inhibition was 0.1% (inactive). For `CCCC1(C(=O)OC)NC(c2ccco2)C2C(=O)N(C)C(=O)C21` (centres undefined), the inhibition is -3.52% (inactive). Then `Cn1cc(/C=C/c2nc3ccccc3c(=O)n2-c2cccc([N+](=O)[O-])c2)c2ccccc21`, with -2.78% (inactive); and `CCN(CC)CC1(O)CCN(C(=O)c2ccc(Cl)c(Cl)c2)CC1`, with 6.8% (inactive). On to `CC1(C)CC(=O)C(N=Nc2ccc(S(=O)(=O)N3CCCCCC3)cc2)=C(O)C1`, for which the inhibition is 4.42% (inactive). Then `Cc1onc(C(=O)NCc2ccc(F)cc2)c1[N+](=O)[O-]`, with 0.1% (inactive).

Regarding `Cc1nnsc1C(=O)Nc1cccc(Cl)c1C`, the inhibition is -5.78% (inactive). As to `COC(=O)CNC(=O)C(CCSC)NC(C)=O` (centres undefined) (Ac-[ξM]-Gly-OMe), the inhibition was 9.67% (inactive). `O=C(COc1ccc(-c2ccccc2)cc1)NN=C1CCCC1`: the inhibition was -5.5% (inactive). Then `CN1C(=O)/C(=C\c2ccc(-c3ccccc3)o2)SC1=S`, with -6.62% (inactive); and `O=C(COc1nc2ccccc2nc1N1CCOCC1)NCC(F)(F)F`, with -0.08% (inactive). On to `Cc1c(Br)c([N+](=O)[O-])nn1CC(=O)N1CCN(Cc2ccccc2)CC1`, for which the inhibition was 6.58% (inactive). Then `Cc1ccc(O)c(-c2cc(C(=O)NCc3ccccc3)[nH]n2)c1`, with -6.87% (inactive). The result for `OCCCC1CCCCN1Cc1nc(Cc2ccccc2Cl)no1` (centres undefined) reads 0.81% (inactive); that for `O=C(O)CC(SCC(=O)Nc1ccc(Br)cc1)C(=O)O` (centres undefined), -6.53% (inactive).

As for `CC1(C)CC(=O)C2=C(C1)N=C1SCCC(=O)N1C2c1ccc(C(F)(F)F)cc1` (centres undefined), the inhibition was -8.04% (inactive). Then `CCc1ccc(-c2cc(C(=O)NN3CCN(C)CC3)c3ccccc3n2)cc1`, with 6.48% (inactive); and `CCCCN(CC(=O)NC(C)(C)C)C(=O)C(=O)Nc1ccc2c(c1)OCCO2`, with 1.16% (inactive). As to `CN1CCN(c2ccc(S(=O)(=O)N3CCCCC3)cc2NC(=O)Cc2ccccc2F)CC1`, the inhibition was -6.13% (inactive). With `Cc1ccc(NC(=O)Nc2nnc(-c3ccncc3)s2)cc1`, the inhibition was 2.87% (inactive). As for `O=C(CC1SC(=Nc2ccccc2F)N(CCN2CCOCC2)C1=O)Nc1ccc(F)cc1F` (centres undefined), the inhibition is 1.23% (inactive). Then `Brc1c(CSc2nncc3ccccc23)nc2ccccn12`, with 7.29% (inactive). The result for `CC1=NN(C(=O)CCCc2ccccc2)C(O)(C(F)(F)F)C1` (centres undefined) reads -2.79% (inactive); that for `Cc1ccc(C(=O)CNc2ccc(F)cc2)cc1`, -19.1% (inactive). Then `CCCCCC(=O)NC(=S)NNC(=O)c1ccc([N+](=O)[O-])cc1`, with -0.76% (inactive).

As to `CSc1cccc(NC(=S)N(Cc2ccccc2)Cc2ccccn2)c1`, the inhibition was -9.2% (inactive).

With `Cc1nc2cc(NC(=O)NC3CC3)ccc2n1C`, the inhibition is -0.99% (inactive). With `Cc1cc(/C=C(/C#N)C(=O)Nc2ccc(Cl)cc2)c(C)n1-c1cccnc1`, the inhibition was 1.34% (inactive). Then `Cc1ccc(/C=C/C(=O)Nc2cc(S(=O)(=O)N3CCCCCC3)ccc2OCC(F)(F)F)o1`, with -9.11% (inactive). The result for `CCOc1cc2[nH]c(=S)n(Cc3ccc(C(=O)NCCOC)cc3)c(=O)c2cc1OCC` reads -4.22% (inactive); that for `N#Cc1ccc(-c2nc3cc(C#N)c(C#N)cc3nc2-c2ccccc2)cc1C#N`, 9.6% (inactive).

`Cn1c(CCC(=O)Nc2ccccc2F)nnc1SCC(=O)Nc1ccccc1Cl`: the inhibition is -1.31% (inactive). On to `Cc1cc(C)c(C#N)c(SCC(=O)NN2CC(=O)N(c3ccccc3F)CC2=O)n1`, for which the inhibition is -3.74% (inactive).

As to `CC1CCN(c2ccc(C(=O)NCc3ccc4c(c3)OCO4)cc2[N+](=O)[O-])CC1`, the inhibition is 0.75% (inactive). Turning to `CC(C)NC(=S)N1CCN(C(c2ccccc2)c2ccccc2)CC1`, the inhibition was 3.7% (inactive). The result for `CCn1c2ccccc2c2cc(NC(=O)COC(=O)c3ccccc3Br)ccc21` reads -14.8% (inactive). Then `O=C(O)Cc1ccc(NCc2ccccc2Cl)cc1`, with 0.93% (inactive). `COc1c(C)cc(C(=O)C2CCCN(S(=O)(=O)c3c(C)noc3C)C2)cc1C` (centres undefined): the inhibition is 11.5% (inactive). Turning to `Cc1cc(C)cc(C(=O)NC(=S)Nc2ccc3[nH]c(=O)[nH]c3c2)c1`, the inhibition is 20.7% (inactive). The result for `Cc1noc(C)c1S(=O)(=O)N1CCCC(C(=O)Nc2nccs2)C1` (centres undefined) reads -0.06% (inactive). For the compound `CN(C)/C=C(\C#N)C(=O)c1cccnc1Oc1cccc(F)c1`, the inhibition was 5.99% (inactive).

`O=C(CSc1ccc(-c2cccs2)nn1)Nc1ccccc1F`: the inhibition was 2.17% (inactive). The result for `CC1(C)C(C=C(Cl)Cl)C1C(=O)N(Cc1ccc(Cl)cc1)C1CCS(=O)(=O)C1` (centres undefined) reads 0.63% (inactive); that for `CCC(C)NCC(=O)Nc1ccc([N+](=O)[O-])cc1C(=O)Nc1ccccc1F` (centres undefined), -10.9% (inactive). Then `CCn1nc(C)c(/C=N/NC(=O)Cc2ccc(Cl)cc2)c1C`, with 3.28% (inactive). The result for `N=C1C(c2nc3ccccc3s2)=C(O)CN1NC(=O)c1ccc([N+](=O)[O-])cc1` reads -8.3% (inactive); that for `O=C(NC(=S)N1CCN(Cc2ccccc2)CC1)c1ccccc1`, -10.3% (inactive). Regarding `CC(C)N1CCC(=NNc2ccc([N+](=O)[O-])cc2S(=O)(=O)N2CCOCC2)CC1`, the inhibition was -0.4% (inactive).

Consider `Nc1cccc(-c2cc(-c3ccccc3)nc(-c3cccc(N)c3)n2)c1`, for which the inhibition was -18.9% (inactive).

The values are drawn from PubChem BioAssay AID797 (University of Pittsburgh Molecular Library Screening Center, 2007).
